# Source: ChEMBL document CHEMBL4513216, “Probing the Open Global Health Chemical Diversity Library for Multistage-Active Starting Points for Next-Generation Antimalarials” (ACS Infect Dis, 2020)
# Among all 65,000 compounds or so, about 2,100 (3.2%) showed an effect of 50% or more. The median lay at about -52%. The sample holds strong results, similar compounds and a random draw of the others, so the mix is not that of the screen.
# Tested on: Plasmodium falciparum
# Test: Screen against P. falciparum Asexual Blood Stage (ABS), at 5uM
# Assay type: functional, Dd2
# Conditions: tested at 5 uM
row,SMILES,INHIBITION [%]
1,COCc1ccccc1CNCc1c(C)nn(C)c1N(C)C,-36.8
2,Cc1cc2c(N3CCC(N(C)Cc4nccs4)CC3)ncnc2s1,-19.4
3,Cc1ccc(O)c(CNCC(C)c2nc3ccccc3o2)n1 (stereo not drawn),63.2
4,CC(=O)N1CCC2(CC1)CN(C(=O)c1cccnc1)c1ccc(F)cc12,-31.7
5,CC(NCCN1CCC(N(C)C)CC1)c1ccc(F)cc1N(C)C (stereo not drawn),58.1
6,COc1ccccc1NC(=O)CC(C)NCc1scnc1C (stereo not drawn),-27.4
7,O=C(CC1C=CCC1)Nc1ncn(CC(=O)N2CCCCCC2)n1 (stereo not drawn),23.2
8,COCCN1CC[C@H](OC)[C@@H]1Cc1ccccc1,62.8
9,CC(C)N1CCC(c2cnc(-c3cncnc3)cn2)CC1,-18
10,Cc1ccc(S(=O)(=O)NCC2(O)CCOc3ccccc32)s1 (stereo not drawn),-36.2
11,c1ccc(CC2(CNCc3ncc[nH]3)CCC2)cc1,45.2
12,Cc1noc(C)c1CN1C[C@@H]2CCCO[C@@H]2[C@H](Nc2ccccn2)C1,-37.5
13,CCCN1CCC(NC(=O)c2csc(C)c2C)CC1,-48.6
14,CCN1CCCC(NC(=O)c2ccc(C)[nH]c2=O)C1 (stereo not drawn),-166
15,O=c1[nH][nH]c2cn(-c3ccc(Cl)cc3)c(=O)n12,-27.8
16,COc1cc(C)sc1C(=O)NCCC(=O)N(C)Cc1ccccc1,59.3
17,CO[C@@H]1CN(c2ccccc2)S(=O)(=O)[C@@]12CCN(Cc1ccccc1)C2,-32.5
18,c1cc(CN2Cc3nccn3CC(Cn3cncn3)C2)ccn1 (stereo not drawn),-4.38
19,O=c1[nH]c(N2CC(O)C2)nc2c1cnn2-c1ccccc1,-202
20,Cc1cc(N2CCCN(Cc3ccc(C)o3)CC2)ccn1,35.2
21,CC1CCN(C(=O)C(C)N2CCN(c3nccs3)CC2)CC1 (stereo not drawn),-55.4
22,Cc1nc(CNC(=O)Nc2ccc(N(C)C)nc2)sc1C,-121

row,SMILES,INHIBITION [%]
1,COCC1c2c(cnn2C)CCN1C(=O)c1cscn1 (stereo not drawn),-109
2,Cc1cc(C(=O)N2CCCC(n3cncn3)C2)nn1C (stereo not drawn),-8.41
3,CN(C)CCN1C(=O)CCC12CCN(Cc1cccs1)CC2,58.2
4,COc1ccccc1-c1ncc(CN2C[C@H](O)[C@@H](N3CCCC3)C2)s1,16.5
5,CN(C)C[C@@H]1CCC[C@@H]2CN(c3nccc(C(F)(F)F)n3)C[C@@H]21,64.8
6,CC(=O)c1cccc(OCCCC(=O)NCC2CCCN2C)c1 (stereo not drawn),3.79
7,Cc1nnc2ccc(N3CCC4(CCOC4)C3)nn12 (stereo not drawn),-37.2
8,CN1CCN(C[C@H]2CC[C@@H](Cc3ccc4c(c3)OCO4)O2)CC1,-28.1
9,C[C@@H]1CN(C2CCN(Cc3nn(C)c4cccc(Cl)c34)CC2)C[C@H](C)O1,-9.68
10,CC(=O)N(Cc1noc(C)n1)C1CCN(Cc2cnc(C)s2)C1 (stereo not drawn),-55.6
11,CN(Cc1cn2c(n1)CN(C1CCOCC1)CC2)Cc1ccco1,-29.2
12,CN1CCN(c2nccc(-c3cncnc3C3CCCCC3)n2)CC1,62.3
13,Cc1ccccc1-c1cc(C(=O)N2CCCC(n3ccnc3C)C2)[nH]n1 (stereo not drawn),-29.5
14,CCCc1ccc2oc(C(=O)N3CCCN(C)CC3)c(C)c2c1,-22.2
15,COc1cc(C(=O)NCC2CC2)nc2c(C)cc(F)cc12,-103
16,COc1cccc(CN2CCCCC2CN2CCOCC2)c1F (stereo not drawn),4.8
17,CCOc1c(Cl)cccc1NCc1cc(C)on1,-51.8
18,O=C(CCn1cccn1)NCC(c1cccs1)N1CCOCC1 (stereo not drawn),-64.1
19,CC(=O)N1CCN(c2ccccc2CNc2cc(F)cc(F)c2)CC1,14
20,CCCOc1ccc(CNc2cncc(-n3cccn3)n2)cc1,-99.4
21,CCC(CNC1CCN(C(C)=O)CC1)Oc1ccccc1Cl (stereo not drawn),48.8
22,CC(C)(C)c1nc(CN2CCC(c3nc4cc(Cl)ccc4o3)CC2)no1,-67.9

row,SMILES,INHIBITION [%]
1,Cc1cc(Oc2ccccc2C)nc(C2CCCN2)n1 (stereo not drawn),25.4
2,CCCNc1ncc(-c2cc(C3CC3)nc(N)c2C#N)cn1,55.8
3,COCCN1C[C@H]2[C@@H](C1)N(Cc1cnn(C)c1)CC[C@H]2OC,-59.7
4,O=C(NCC(F)F)c1cnc(C2CCCN2)cn1 (stereo not drawn),-41.5
5,CCC1=N[C@@]2(CC[C@@H]3CN(C(=O)NCc4ccccc4C)C[C@@H]32)C(=O)N1,-16
6,COCc1ncn2c1CN(C(=O)c1cccc3cccnc13)CC2,-90.6
7,O[C@@H]1C[C@H]2CN(Cc3ccccc3Cl)[C@H](Cc3ccccc3)CN2C1,56.3
8,Cc1cccn2cc(CNCc3cccc4c3OCCCO4)nc12,53.7
9,CN(C)CCNC(=O)c1nc2c(s1)CCCN2C(=O)C1CC1,25.4
10,CC(C)c1nccc(CN2CCC(O)(CN3CCCCC3)C2)n1 (stereo not drawn),32.8
11,Cc1cc(CC(C)Nc2ncc(C)c(N(C)C)n2)[nH]n1 (stereo not drawn),-13.9
12,CNS(=O)(=O)c1cccc(C(C)NCc2ccncc2)c1 (stereo not drawn),-51.1
13,CC(C)NC(=O)CN1CCC(c2cccc(F)c2)C1 (stereo not drawn),54.9
14,CCc1cnc(C)nc1NCCN1CCCCCC1,44.7
15,CCc1cc(N2CCC3(CCCNC3=O)C2)nc(N2CCOCC2)n1 (stereo not drawn),-56.1
16,c1ccc(C2(CNCc3cnc(N4CCOCC4)nc3)CC2)cc1,-22.6
17,CC(=O)N1CCCC1c1nnn2cc(-c3ccncc3)ccc12 (stereo not drawn),-69.2
18,COCCN1CCCCC12CC(=O)N(c1ccccc1OC)C2 (stereo not drawn),-78.3
19,COc1ccccc1C1(CNc2nnc(C)c(C)c2C#N)CCOCC1,3.69
20,CC(C)c1nn(C)c(N(C)C)c1CNCc1ccccc1CO,44.8
21,Cc1cc(C[C@@H]2CCC[C@H]2NCc2c[nH]nc2-c2ccccc2)on1,57.4
22,OCCC1CN(c2nc(-c3ccncc3)nc3c2CCNCC3)CCO1 (stereo not drawn),-97.5

row,SMILES,INHIBITION [%]
1,Cc1ncc(CN(C)CC(O)c2ccc(OC(F)(F)F)cc2)s1 (stereo not drawn),64
2,CC(C#N)CSc1ccccc1NCC(=O)Nc1ccccc1 (stereo not drawn),-67.8
3,CN1CCc2nc(C3CCCCN3Cc3ccccc3Cl)ncc2C1 (stereo not drawn),-32.4
4,COCC(=O)N1CCCC(COc2ccccc2C)C1 (stereo not drawn),-71
5,CC(NC(=O)CN1CCN(c2ccncc2Cl)CC1)c1ccco1 (stereo not drawn),-106
6,CN1CC[C@H]2[C@H](C[C@@H](Cn3cncn3)N2c2nccs2)C1,-37.1
7,COc1ccc(CNCC2CC2)cc1F,-75.5
8,Cc1ccc(CN(CCN(C)C)Cc2nc3ccccc3[nH]2)s1,61.2
9,c1cnc(N2CCCC(c3cncc(-n4ccnc4)n3)C2)nc1 (stereo not drawn),-20.6
10,CN(C)C(=O)c1cnn2c1OCCC2,-117
11,COCCNc1ccc(CC2CCCNC2)cn1 (stereo not drawn),-56.2
12,CN1CCO[C@@H]2CN(S(=O)(=O)c3ccc(F)cc3)CC[C@@H]2C1,62.7
13,COc1cc2c(cc1CNC(=O)C(C)n1ccnc1C(C)C)OCCO2 (stereo not drawn),11.4
14,COC(=O)c1cc(OCC2CCC2)cc(C(=O)N[C@@H](C)CO)c1,-90
15,COCCO[C@H]1CCN(Cc2ccoc2)[C@H]1Cc1cccnc1,-10.4
16,Cn1cc(CNC2CCCOc3c2ccc2ccccc32)cn1 (stereo not drawn),63.1
17,Cc1nc(SC2CCN(c3sccc3C#N)C2=O)oc1C (stereo not drawn),-137
18,O=C(NCC(=O)N1CCCC1)c1nn(-c2ccccc2F)cc1O,-120
19,CN1CCN(C2COC3(CCN(Cc4ccsc4)CC3)C2)CC1 (stereo not drawn),-10.7
20,CN(Cc1nccn1C)C1CCCN(CCCc2ccccc2)C1 (stereo not drawn),63.9
21,N#Cc1ccc(CNCCS(=O)(=O)N2CCc3ccccc32)cc1,-57.5
22,CCc1noc(C2CCCCN2C(=O)c2cccs2)n1 (stereo not drawn),-105

row,SMILES,INHIBITION [%]
1,Cc1ccc(NC2CCN(C(=O)c3c(C)nn(C)c3Cl)CC2)nn1,62.2
2,CCN1CCC(NC(=O)NCC(O)c2ccc(Cl)c(F)c2)CC1 (stereo not drawn),-34.9
3,O=C1CCCN1Cc1ncn2c1CN(C(=O)N1CCCC1)CCC2,-29.5
4,COc1cccc(C(=O)N2CCc3nc(C4CCCN4)ncc3C2)c1 (stereo not drawn),4.58
5,Cn1cc(NC(=O)N2CCC(OCc3ccccc3)CC2)ccc1=O,43.6
6,Cc1cc(N2CCCN(c3nc(C)nc(C)c3C)CC2)ccn1,58
7,CCn1ncc2c1CCCC2NCc1cccc2c1OCCO2 (stereo not drawn),-36
8,COCCCNC(=O)CN(C)C(C)c1nc(C(C)C)no1 (stereo not drawn),-119
9,COc1cccc2c1OCC(C(=O)NCc1ncc3c(n1)CCC3)C2 (stereo not drawn),-33
10,COCC1CN(C(=O)Cc2ccccn2)Cc2ncnn2C1 (stereo not drawn),-70.5
11,CCO[C@H]1CC[C@H]2[C@H]1OCCN2C(=O)c1nn(C)c2ccccc12,-77.6
12,Cc1cnn(CC(C)NCc2ccc(-n3cccn3)cc2)c1 (stereo not drawn),-72.7
13,Cc1csc(C(=O)N2CC(S(=O)(=O)C3CCCCC3)C2)c1,-52
14,O=C(c1c[nH]nn1)N1CCCC1C1CCCCC1 (stereo not drawn),51
15,CCn1c(CN(C)Cc2cnc(C)s2)nc2cc(F)ccc21,-16.6
16,CC(Cn1cccn1)NCc1ccc(OCc2ccncc2)cc1 (stereo not drawn),-96.3
17,Fc1cccc(-c2nccnc2C2CCCNC2)c1 (stereo not drawn),14.9
18,COCCS(=O)(=O)Nc1ccc(-n2cncn2)c(F)c1,68.3
19,COc1ccc(C(C)NCc2c[nH]nc2C)cc1OC (stereo not drawn),-59.7
20,COCc1cccc(CNC(=O)CN2CCCC2c2noc(C)n2)c1 (stereo not drawn),-27.1
